Records with an inconclusive call do not appear. The source made the active and inactive calls. The call rests on the fitted dose curve; in most records, active means well fitted activation curve with a large enough effect; inconclusive means small, poorly fitted or top-dose-only effect; inactive means flat fitted curve, though single readings scatter. Numbered stars: 1 amine (or outer) side, 2 acyl side, 3 side chain; on linkers, the order of the positions; unused ones are H or OH. Bridge positions count the residues as written; N and C are the ends. Square brackets hold non-standard residues; d marks the D form. Peptide text beside a SMILES is read from it. I, II: the chains in the order shown. Actinocin(9to1) = Cc1c2oc3c(C)ccc(C(=O)[*:1])c3nc-2c(C(=O)[*:2])c(N)c1=O; NMeV = CN[C@H](C(=O)O)C(C)C; Sar = CNCC(=O)O
Assay: Cellular Toxicity (caspase-3) Hek293 (AID 664);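 further: cells exposed to compound for 16 h at 37 °C before readout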
Details: HEK293 caspase-3 activation, DMSO = 0%, 100 µM tamoxifen = 100%; series mostly up to 92.2 µM
Summary of the method: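 Luminescent Caspase-Glo 3/7 readout (aminoluciferin release) in HEK293 cells after 16 h compound treatment, 37 °C. Normalization: DMSO = basal, 100 uM tamoxifen = 100% stimulation. Concentration-response fitted with standard Hill equation for AC50.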

| SMILES | outcome |
| --- | --- |
| C=C(CC)C(=O)c1ccc(OCC(=O)O)c(Cl)c1Cl | inactive |
| C=CCc1ccc(O)c(OC)c1 | inactive |
| NC(=NCCCCCCN=C(N)/N=C(\N)Nc1ccc(Cl)cc1)/N=C(\N)Nc1ccc(Cl)cc1 | inactive |
| CC(O)C(=O)O (stereo not given) | inactive |
| Nc1ccc(C(=O)O)cc1 | inactive |
| Oc1c(I)cc(Cl)c2cccnc12 | inactive |
| CN(C)/N=N/c1nc[nH]c1C(N)=O | inactive |
| COc1cccc2c1C(=O)c1c(O)c3c(c(O)c1C2=O)C[C@@](O)(C(=O)CO)C[C@@H]3O[C@H]1C[C@H](N)[C@H](O)[C@H](C)O1 | inactive |
| Oc1ccc(O)cc1 | inactive |
| Oc1ccc(Cl)cc1Sc1cc(Cl)ccc1O | inactive |
| O=C1OC(c2ccc(O)cc2)(c2ccc(O)cc2)c2ccccc21 | inactive |
| C[C@]12CC[C@@H]3c4ccc(O)cc4CC[C@H]3[C@@H]1CC[C@@H]2O | inactive |
| CC/C(=C(/CC)c1ccc(O)cc1)c1ccc(O)cc1 | inactive |
| Cc1c2oc3c(C)ccc(C(=O)N[C@@H]4C(=O)N[C@H](C(C)C)C(=O)N5CCC[C@H]5C(=O)N(C)CC(=O)N(C)[C@@H](C(C)C)C(=O)O[C@@H]4C)c3nc-2c(C(=O)N[C@@H]2C(=O)N[C@H](C(C)C)C(=O)N3CCC[C@H]3C(=O)N(C)CC(=O)N(C)[C@@H](C(C)C)C(=O)O[C@@H]2C)c(N)c1=O (I: T[dV]P[Sar][NMeV] / II: T[dV]P[Sar][NMeV]; ester I:1-I:C, II:1-II:C; linker I:N-II:N via Actinocin(9to1)) | inactive |
| COC1=CC(=O)C[C@@H](C)[C@]12Oc1c(Cl)c(OC)cc(OC)c1C2=O | inactive |
